The text below walks through data of PubChem BioAssay (NCATS).

Results filed as inconclusive are left out. Active and inactive are the calls of the source. Unless noted, calls follow the shape of the dose curve; as a rule, active = well fitted curve in the direction sought with a large enough effect; inconclusive = small, poorly fitted or top-dose-only effect, or another doubt; inactive = no such curve, though single readings can be large; an effect the other way counts as inactive or inconclusive.

Assay [1] can be described thus: qHTS Assay for Identification of Small Molecule Agonists for Thrombopoietin (TPO) Signaling Pathway (AID 917). In a few lines:
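Luminescence from a Glycoprotein IIb promoter–driven luciferase reporter served as read-out in murine Ba/F3 cells carrying the human TPO receptor. Cells, deprived of IL-3 overnight, received compounds with 26 pM TPO and were incubated 24 hrs at 37 C.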
For orientation: In qHTS, concentration-response curves come from the screen itself.

A short description of assay [2]: qHTS Assay for Identification of Small Molecule Antagonists for NFkB Signaling Pathway (AID 895; active = well fitted inhibition curve with a large enough effect in the signal ratio, with a control signal flat, not every such curve was filed as active; the % refers to the signal ratio; also: potency is read from the fitted curve at half-maximal effect). Put shortly: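 Beta-lactamase reporter read-out (460 and 530 nm emission ratio, 405 nm excitation, 2 hrs substrate loading RT) after 5 hr stimulation with 10 pM TNF alpha in compound-treated NFkB-bla ME-180 cells in low-serum medium.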
Assay [3] is described as follows: qHTS Assay for Identification of Small Molecule Antagonists for Thrombopoietin (TPO) Signaling Pathway (AID 918). Also: potency is read from the fitted curve at half-maximal effect; nearly all actives have a fitted effect of over 60% in size. To be noted: TPO-dependent cell signaling reporter, antagonist mode. In a few lines: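 Ba/F3 (murine, hTPO-R, GPIIb-luc reporter); overnight IL-3 withdrawal; cpd + TPO 26 pM final (EC50); 24 h 37 C/5% CO2; Steadylite luminescence after 10 min RT.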
Assay [4] has as its target Muscarinic acetylcholine receptor M1 (Rattus norvegicus) (UniProt P08482). Kind of assay: qHTS Assay for Antagonists of Acetylcholine Muscarinic M1 Receptor: Measurement of IP-One Response (AID 944). Also: nearly all actives have a fitted effect of over 75% in size. Put shortly: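 M1-CHO (rat), 2000 cells/well, overnight recovery; cpd 10 min; carbachol EC80 (200 nM), 30 min, HEPES buffer + 50 mM LiCl pH 7.4; IP-One HTRF, Ex 337, Em 620/665 nm.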

For assay [5], the target named is Pyruvate kinase PKM (Homo sapiens) (UniProt P14618). Kind of assay: qHTS Assay for Inhibitors of Human Muscle Pyruvate Kinase (AID 958). In a few lines: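 ATP production by PKM2 detected via luciferase luminescence after 1 h room-temperature reaction (0.1 nM enzyme, PEP at Km 0.5 mM, ADP 0.1 mM, pH 7.2 imidazole buffer). Inhibition scaled to no-enzyme control; activation referenced to 0.3 nM enzyme wells.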
Sequence of Pyruvate kinase PKM (Homo sapiens) (P14618 whole entry, looked up): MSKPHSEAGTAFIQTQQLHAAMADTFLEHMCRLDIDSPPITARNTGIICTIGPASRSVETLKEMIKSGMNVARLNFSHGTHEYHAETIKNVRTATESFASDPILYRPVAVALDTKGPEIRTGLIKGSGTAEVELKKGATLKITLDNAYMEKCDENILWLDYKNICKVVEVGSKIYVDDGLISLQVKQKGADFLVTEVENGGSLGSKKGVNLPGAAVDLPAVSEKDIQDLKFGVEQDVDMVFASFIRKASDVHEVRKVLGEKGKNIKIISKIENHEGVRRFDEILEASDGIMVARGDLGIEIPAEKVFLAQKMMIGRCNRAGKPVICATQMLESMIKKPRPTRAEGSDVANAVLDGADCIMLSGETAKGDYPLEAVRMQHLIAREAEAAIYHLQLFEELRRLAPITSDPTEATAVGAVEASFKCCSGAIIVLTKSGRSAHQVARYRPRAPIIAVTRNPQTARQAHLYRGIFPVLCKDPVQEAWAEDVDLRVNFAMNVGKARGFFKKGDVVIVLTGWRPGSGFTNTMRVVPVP

The target in assay [6] is Luciferin 4-monooxygenase (Photinus pyralis) (UniProt P08659). The assay can be described thus: Biochemical firefly luciferase enzyme assay for NPC (AID 624030).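 Also: purified P. pyralis luciferase at 10 nM with luciferin and ATP substrate; nearly all actives have a fitted effect of over 70% in size.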 In a few lines:
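Direct inhibition of firefly luciferase enzyme (10 nM final, 50 mM Tris Acetate) assessed by luminescence within 5 minutes. Percent activity scaled between DMSO and PTC124 positive control, with concentration-effect curves classified by fit quality and response.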

The test system of assay [7] is P93_24. Kind of assay: qHTS profiling for inhibitors of Plasmodium falciparum proliferation (AID 504749). Also: nearly all actives have a fitted effect of over 60% in size. The settings on record: P. falciparum in erythrocytes, SYBR Green DNA, 72 h; series mostly up to 28.7 µM. Put shortly: (§1)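 Infected RBCs, 0.3% parasitemia/2.5% Hct final; cpd 72 h, 37 C, 5% CO2; lysis buffer with saponin/triton/SYBR Green I, o/n RT dark; FI 485/535; norm. to artemisinin (0.29 uM) and DMSO.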

Assay [8] relates to PC15. Described as above. To be noted: P. falciparum in erythrocytes, SYBR Green DNA, 72 h; series mostly up to 28.7 µM. In a few lines:
as §1

In assay [9] the test system is PC26. The assay is described as above. To be noted: P. falciparum in erythrocytes, SYBR Green DNA, 72 h; series mostly up to 28.7 µM. In a few lines: as §1
Assay [10] deals with W2. The description is as above. To be noted: P. falciparum in erythrocytes, SYBR Green DNA, 72 h; series mostly up to 28.7 µM. In a few lines: as §1
The nature of assay [11]: S16 Schwann cell viability assay (CellTiter-Glo assay) (AID 624031).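 Also: cellular ATP luminescence as a viability measure; nearly all actives have a fitted effect of over 70% in size.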 In a few lines:
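Native S16 rat Schwann cells in DMEM/10% FBS without phenol red were incubated overnight, then exposed to compounds for 24 h at 37 °C/5% CO2. Viability was read as ATP luminescence (CellTiter-Glo), normalized to no-cell wells and DMSO (0%).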

The test system of assay [12] is CP266. The assay can be described thus: qHTS profiling for inhibitors of Plasmodium falciparum proliferation (AID 504749). Also: nearly all actives have a fitted effect of over 60% in size. To be noted: P. falciparum in erythrocytes, SYBR Green DNA, 72 h; series mostly up to 28.7 µM. Put shortly: as §1
Assay [13] deals with TAB113. The assay is described as above. To be noted: P. falciparum in erythrocytes, SYBR Green DNA, 72 h; series mostly up to 28.7 µM. Put shortly: as §1

Sequence of Luciferin 4-monooxygenase (Photinus pyralis) (P08659 whole entry, looked up): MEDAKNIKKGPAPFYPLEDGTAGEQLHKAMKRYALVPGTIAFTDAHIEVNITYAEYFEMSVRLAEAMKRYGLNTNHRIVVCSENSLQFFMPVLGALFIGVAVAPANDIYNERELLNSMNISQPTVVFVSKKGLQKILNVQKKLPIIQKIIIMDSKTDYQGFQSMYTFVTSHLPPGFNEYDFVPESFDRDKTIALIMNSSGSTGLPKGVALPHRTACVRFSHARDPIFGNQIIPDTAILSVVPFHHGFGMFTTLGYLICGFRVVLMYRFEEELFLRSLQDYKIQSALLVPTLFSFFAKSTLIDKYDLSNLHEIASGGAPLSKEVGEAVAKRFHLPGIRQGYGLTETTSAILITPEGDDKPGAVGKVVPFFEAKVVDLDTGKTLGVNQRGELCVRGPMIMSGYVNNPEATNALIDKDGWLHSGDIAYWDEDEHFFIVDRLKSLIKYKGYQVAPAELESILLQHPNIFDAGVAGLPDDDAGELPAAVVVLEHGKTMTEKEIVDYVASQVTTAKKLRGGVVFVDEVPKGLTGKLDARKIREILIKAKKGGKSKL
Sequence of Muscarinic acetylcholine receptor M1 (Rattus norvegicus) (P08482 whole entry, looked up): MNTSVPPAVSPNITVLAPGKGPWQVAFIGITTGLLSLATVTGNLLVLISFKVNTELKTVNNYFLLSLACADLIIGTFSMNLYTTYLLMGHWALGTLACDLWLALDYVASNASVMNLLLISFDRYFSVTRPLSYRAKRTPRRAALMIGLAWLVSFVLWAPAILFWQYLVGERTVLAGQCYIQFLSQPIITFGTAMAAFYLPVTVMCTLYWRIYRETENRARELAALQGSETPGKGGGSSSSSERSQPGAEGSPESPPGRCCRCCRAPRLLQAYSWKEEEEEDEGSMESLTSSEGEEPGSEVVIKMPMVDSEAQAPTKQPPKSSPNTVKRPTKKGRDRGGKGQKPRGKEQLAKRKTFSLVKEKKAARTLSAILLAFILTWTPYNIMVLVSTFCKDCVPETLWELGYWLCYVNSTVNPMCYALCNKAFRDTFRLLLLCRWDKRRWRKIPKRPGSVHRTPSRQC

`C[C@@H]1O[C@@H](O[C@H]2C[C@@H](O)[C@]3(CO)[C@@H]4[C@@H](O)C[C@]5(C)[C@H](C6=CC(=O)OC6)CC[C@@]5(O)[C@H]4CC[C@@]3(O)C2)[C@H](O)[C@H](O)[C@@H]1O`: the compound was classed as inactive in assay [1].
Consider `Oc1cc2c(cc1O)[C@H]1c3ccccc3CN[C@@H]1CC2`, for which the figures for the Potency in assay [2] and in assay [3] were 6.31 µM (active) and 10 µM (active), respectively. For the same compound, the Potency entry in [4] and in assay [5] was “inactive” in each case.
Regarding `Nc1nc(O)c(-c2ccccc2)o1`, the Potency result in [6], in [7], in assay [8], in [9] and in [10] was “inactive” throughout.
Turning to `CC1OC(O[C@H]2C[C@@H](O)[C@]3(CO)[C@@H]4C(CC[C@]3(O)C2)[C@@]2(O)CC[C@H](C3=CC(=O)OC3)[C@@]2(C)C[C@H]4O)C(O)C(O)C1O` (stereo not given in full), the Potency entry in assay [6], in [11], in assay [12], in assay [7] and in [13] was “inactive” each time.
